Source: PubChem BioAssay AID1159580 (chemical genetic matrix, 2015)
Out of some 5,500 compounds screened, about 2,000 (36%) were called active. Inconclusive results (about 18%) are left out. Cut-off read from the data, not from the text of the source: active = normalized growth mostly below about 0.91 (no sharp cut-off); inconclusive = no clear call, values can overlap the other calls; inactive = mostly above about 0.92. This is one part of the list.

Assay: chemical genetic growth profiling, strain panel (AID 1159580);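 note: tested at 20 µM; growth read once vehicle control cultures reached saturation at 30 °C; 1 = growth at the plate median or of vehicle wells; lower values mean less growth of the strain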
Conditions: growth OD

Measured: normalized growth

CCCCCCC(C)OC(=O)COc1ccc(Cl)cc1Cl (configuration not stated)
inactive: S. cerevisiae deletion strains, locus YJR075W, strain HOC1, hits give low values 0.931 | S. cerevisiae deletion strains, locus YKL009W, strain mrt4, hits give low values 0.992 | S. cerevisiae deletion strains, locus YKL068W, hits give low values 0.998 | S. cerevisiae deletion strains, locus YKL085W, strain MDH1 (second series), hits give low values 0.984 | S. cerevisiae deletion strains, locus YKL085W, strain MDH1, hits give low values 0.984 | S. cerevisiae deletion strains, locus YKL160W, strain elf1, hits give low values 0.996 | S. cerevisiae deletion strains, locus YKL190W, strain CNB1, hits give low values 0.997 | S. cerevisiae deletion strains, locus YKR001C, strain vps1, hits give low values 0.998 | S. cerevisiae deletion strains, locus YKR026C, strain gcn3, hits give low values 0.989 | S. cerevisiae deletion strains, locus YKR091W, strain srl3, hits give low values 0.993 | S. cerevisiae deletion strains, locus YLL001W, strain dnm1, hits give low values 0.991 | S. cerevisiae deletion strains, locus YLL026W, hits give low values 0.986 | S. cerevisiae deletion strains, locus YLL041C, strain sdh2, hits give low values 0.994 | S. cerevisiae deletion strains, locus YLR027C, strain aat2, hits give low values 0.995 | S. cerevisiae deletion strains, locus YLR039C, strain RIC1, hits give low values 0.893 | S. cerevisiae deletion strains, locus YLR058C, strain SHM2, hits give low values 0.996 | S. cerevisiae deletion strains, locus YLR102C, strain apc9, hits give low values 1 | S. cerevisiae deletion strains, locus YLR113W, strain HOG1, hits give low values 0.961 | S. cerevisiae deletion strains, locus YLR221C, strain rsa3, hits give low values 0.989 | S. cerevisiae deletion strains, locus YLR258W, strain gsy2, hits give low values 0.981 | S. cerevisiae deletion strains, locus YLR262C, strain YPT6 (second series), hits give low values 0.971 | S. cerevisiae deletion strains, locus YLR262C, strain YPT6, hits give low values 0.983 | S. cerevisiae deletion strains, locus YLR268W, strain sec22, hits give low values 0.997 | S. cerevisiae deletion strains, locus YLR320W, strain mms22, hits give low values 0.982 | S. cerevisiae deletion strains, locus YLR330W, strain CHS5, hits give low values 0.992 | S. cerevisiae deletion strains, locus YLR342W, strain FKS1 (second series), hits give low values 1.01 | S. cerevisiae deletion strains, locus YLR342W, strain FKS1, hits give low values 0.987 | S. cerevisiae deletion strains, locus YLR357W, strain rsc2, hits give low values 1.01 | S. cerevisiae deletion strains, locus YLR370C, strain arc18, hits give low values 0.994 | S. cerevisiae deletion strains, locus YLR371W, strain rom2, hits give low values 0.997 | S. cerevisiae deletion strains, locus YLR384C, strain iki3, hits give low values 0.993 | S. cerevisiae deletion strains, locus YLR418C, strain cdc73, hits give low values 0.965 | S. cerevisiae deletion strains, locus YML016C, strain PPZ1, hits give low values 0.997 | S. cerevisiae deletion strains, locus YML032C, strain rad52, hits give low values 1.01 | S. cerevisiae deletion strains, locus YML120C, strain ndi1, hits give low values 0.983 | S. cerevisiae deletion strains, locus YML124C, strain tub3, hits give low values 0.998 | S. cerevisiae deletion strains, locus YMR058W, strain fet3, hits give low values 0.994 | S. cerevisiae deletion strains, locus YMR078C, strain ctf18, hits give low values 1.01 | S. cerevisiae deletion strains, locus YMR125W, strain sto1, hits give low values 0.983 | S. cerevisiae deletion strains, locus YMR129W, hits give low values 0.994 | S. cerevisiae deletion strains, locus YMR205C, strain PFK2, hits give low values 0.968 | S. cerevisiae deletion strains, locus YMR223W, strain ubp8, hits give low values 0.989 | S. cerevisiae deletion strains, locus YMR231W, strain pep5, hits give low values 0.993 | S. cerevisiae deletion strains, locus YMR263W, strain SAP30, hits give low values 0.984 | S. cerevisiae deletion strains, locus YMR307W, strain GAS1, hits give low values 0.869 | S. cerevisiae deletion strains, locus YNL067W, strain RPL9B, hits give low values 0.985 | S. cerevisiae deletion strains, locus YNL071W, strain lat1, hits give low values 0.982 | S. cerevisiae deletion strains, locus YNL128W, strain TEP1, hits give low values 0.987 | S. cerevisiae deletion strains, locus YNL153C, strain GIM3, hits give low values 0.996 | S. cerevisiae deletion strains, locus YNL183C, strain NPR1, hits give low values 0.96 | S. cerevisiae deletion strains, locus YNL209W, strain ssb2, hits give low values 0.995 | S. cerevisiae deletion strains, locus YNL233W, strain BNI4, hits give low values 0.989 | S. cerevisiae deletion strains, locus YNL248C, strain rpa49, hits give low values 0.984 | S. cerevisiae deletion strains, locus YNL250W, strain rad50, hits give low values 1 | S. cerevisiae deletion strains, locus YNL271C, strain bni1, hits give low values 1 | S. cerevisiae deletion strains, locus YNL298W, strain CLA4, hits give low values 1 | S. cerevisiae deletion strains, locus YNL307C, strain MCK1, hits give low values 0.993 | S. cerevisiae deletion strains, locus YNL322C, strain KRE1 (second series), hits give low values 0.992 | S. cerevisiae deletion strains, locus YNL322C, strain KRE1, hits give low values 0.992 | S. cerevisiae deletion strains, locus YNR049C, strain mso1, hits give low values 0.984 | S. cerevisiae deletion strains, locus YNR052C, strain pop2, hits give low values 1.01 | S. cerevisiae deletion strains, locus YOL006C, strain TOP1, hits give low values 0.905 | S. cerevisiae deletion strains, locus YOL012C, strain htz1 0.707 | S. cerevisiae deletion strains, locus YOL147C, strain pex11, hits give low values 1 | S. cerevisiae deletion strains, locus YOR001W, strain rrp6, hits give low values 0.995 | S. cerevisiae deletion strains, locus YOR061W, strain CKA2, hits give low values 0.981 | S. cerevisiae deletion strains, locus YOR069W, strain VPS5, hits give low values 0.979 | S. cerevisiae deletion strains, locus YOR070C, strain gyp1, hits give low values 0.985 | S. cerevisiae deletion strains, locus YOR080W, strain dia2, hits give low values 0.995 | S. cerevisiae deletion strains, locus YOR083W, strain WHI5, hits give low values 0.999 | S. cerevisiae deletion strains, locus YOR106W, strain vam3, hits give low values 0.958 | S. cerevisiae deletion strains, locus YOR136W, strain idh2, hits give low values 1.01 | S. cerevisiae deletion strains, locus YOR144C, strain elg1, hits give low values 1.01 | S. cerevisiae deletion strains, locus YOR184W, strain ser1, hits give low values 0.991 | S. cerevisiae deletion strains, locus YOR231W, strain MKK1, hits give low values 1.04 | S. cerevisiae deletion strains, locus YOR265W, strain rbl2, hits give low values 0.991 | S. cerevisiae deletion strains, locus YOR270C, strain vph1, hits give low values 0.953 | S. cerevisiae deletion strains, locus YOR290C, strain snf2, hits give low values 0.995 | S. cerevisiae deletion strains, locus YOR316C, strain cot1, hits give low values 1 | S. cerevisiae deletion strains, locus YPL051W, strain arl3, hits give low values 0.989 | S. cerevisiae deletion strains, locus YPL055C, strain LGE1, hits give low values 0.94 | S. cerevisiae deletion strains, locus YPL078C, strain atp4, hits give low values 0.988 | S. cerevisiae deletion strains, locus YPL106C, strain sse1, hits give low values 1.01 | S. cerevisiae deletion strains, locus YPL240C, strain hsp82, hits give low values 1 | S. cerevisiae deletion strains, locus YPL241C, strain CIN2, hits give low values 0.995 | S. cerevisiae deletion strains, locus YPL256C, strain CLN2, hits give low values 1.01 | S. cerevisiae deletion strains, locus YPR119W, strain clb2, hits give low values 1 | S. cerevisiae deletion strains, locus YPR141C, strain kar3, hits give low values 0.995 | S. cerevisiae deletion strains, locus YPR163C, strain tif3, hits give low values 1.01 | S. cerevisiae deletion strains, locus YPR167C, strain met16, hits give low values 1 | S. cerevisiae deletion strains, strain wtn01, hits give low values 1 | S. cerevisiae strains, strain wild type, hits give low values 0.981
